Assay results reported in PubChem BioAssay AID1159580 (chemical genetic matrix, 2015).
The campaign covered roughly 5,500 compounds. About 2,000 (36%) were called active. About 18% were inconclusive and are not listed. Cut-off read from the data, not from the text of the source: active = normalized growth mostly below about 0.91 (no sharp cut-off); inconclusive = no clear call, values can overlap the other calls; inactive = mostly above about 0.92. This is one part of the list.

Experiment: chemical genetic growth profiling, strain panel (AID 1159580);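 note: tested at 20 µM; growth read once vehicle control cultures reached saturation at 30 °C; 1 = growth at the plate median or of vehicle wells; lower values mean less growth of the strain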
Details: growth OD

Measured: normalized growth

O=c1cccc2n1C[C@H]1CNCC2C1
inactive: S. cerevisiae deletion strains, locus YJR043C, strain POL32, hits give low values 1.01 | S. cerevisiae deletion strains, locus YJR066W, strain TOR1, hits give low values 0.988 | S. cerevisiae deletion strains, locus YKL009W, strain mrt4, hits give low values 1.02 | S. cerevisiae deletion strains, locus YKL068W, hits give low values 0.98 | S. cerevisiae deletion strains, locus YKL085W, strain MDH1 (second series), hits give low values 1 | S. cerevisiae deletion strains, locus YKL085W, strain MDH1, hits give low values 1 | S. cerevisiae deletion strains, locus YKL160W, strain elf1, hits give low values 0.984 | S. cerevisiae deletion strains, locus YKR001C, strain vps1, hits give low values 0.964 | S. cerevisiae deletion strains, locus YKR026C, strain gcn3, hits give low values 0.994 | S. cerevisiae deletion strains, locus YKR091W, strain srl3, hits give low values 1.01 | S. cerevisiae deletion strains, locus YLL001W, strain dnm1, hits give low values 0.95 | S. cerevisiae deletion strains, locus YLL026W, hits give low values 1.01 | S. cerevisiae deletion strains, locus YLL041C, strain sdh2, hits give low values 0.998 | S. cerevisiae deletion strains, locus YLR027C, strain aat2, hits give low values 1 | S. cerevisiae deletion strains, locus YLR039C, strain RIC1, hits give low values 1.01 | S. cerevisiae deletion strains, locus YLR058C, strain SHM2, hits give low values 1.01 | S. cerevisiae deletion strains, locus YLR102C, strain apc9, hits give low values 0.985 | S. cerevisiae deletion strains, locus YLR113W, strain HOG1, hits give low values 0.979 | S. cerevisiae deletion strains, locus YLR221C, strain rsa3, hits give low values 0.971 | S. cerevisiae deletion strains, locus YLR258W, strain gsy2, hits give low values 0.982 | S. cerevisiae deletion strains, locus YLR262C, strain YPT6 (second series), hits give low values 0.998 | S. cerevisiae deletion strains, locus YLR262C, strain YPT6, hits give low values 1.01 | S. cerevisiae deletion strains, locus YLR268W, strain sec22, hits give low values 0.971 | S. cerevisiae deletion strains, locus YLR320W, strain mms22, hits give low values 0.974 | S. cerevisiae deletion strains, locus YLR330W, strain CHS5, hits give low values 0.989 | S. cerevisiae deletion strains, locus YLR342W, strain FKS1 (second series), hits give low values 1.04 | S. cerevisiae deletion strains, locus YLR342W, strain FKS1, hits give low values 1.01 | S. cerevisiae deletion strains, locus YLR357W, strain rsc2, hits give low values 1.09 | S. cerevisiae deletion strains, locus YLR370C, strain arc18, hits give low values 0.99 | S. cerevisiae deletion strains, locus YLR371W, strain rom2, hits give low values 0.976 | S. cerevisiae deletion strains, locus YLR384C, strain iki3, hits give low values 1 | S. cerevisiae deletion strains, locus YLR418C, strain cdc73, hits give low values 1.03 | S. cerevisiae deletion strains, locus YML016C, strain PPZ1, hits give low values 1.01 | S. cerevisiae deletion strains, locus YML032C, strain rad52, hits give low values 1.01 | S. cerevisiae deletion strains, locus YML120C, strain ndi1, hits give low values 0.993 | S. cerevisiae deletion strains, locus YML124C, strain tub3, hits give low values 0.995 | S. cerevisiae deletion strains, locus YMR058W, strain fet3, hits give low values 1.01 | S. cerevisiae deletion strains, locus YMR078C, strain ctf18, hits give low values 0.984 | S. cerevisiae deletion strains, locus YMR125W, strain sto1, hits give low values 0.992 | S. cerevisiae deletion strains, locus YMR129W, hits give low values 1 | S. cerevisiae deletion strains, locus YMR205C, strain PFK2, hits give low values 0.994 | S. cerevisiae deletion strains, locus YMR223W, strain ubp8, hits give low values 1.01 | S. cerevisiae deletion strains, locus YMR231W, strain pep5, hits give low values 1.01 | S. cerevisiae deletion strains, locus YMR263W, strain SAP30, hits give low values 1 | S. cerevisiae deletion strains, locus YMR307W, strain GAS1, hits give low values 1.07 | S. cerevisiae deletion strains, locus YNL067W, strain RPL9B, hits give low values 1.01 | S. cerevisiae deletion strains, locus YNL071W, strain lat1, hits give low values 1.01 | S. cerevisiae deletion strains, locus YNL153C, strain GIM3, hits give low values 1.03 | S. cerevisiae deletion strains, locus YNL183C, strain NPR1, hits give low values 0.987 | S. cerevisiae deletion strains, locus YNL209W, strain ssb2, hits give low values 1.01 | S. cerevisiae deletion strains, locus YNL233W, strain BNI4, hits give low values 1.03 | S. cerevisiae deletion strains, locus YNL248C, strain rpa49, hits give low values 1.09 | S. cerevisiae deletion strains, locus YNL250W, strain rad50, hits give low values 0.929 | S. cerevisiae deletion strains, locus YNL271C, strain bni1, hits give low values 0.988 | S. cerevisiae deletion strains, locus YNL298W, strain CLA4, hits give low values 1.01 | S. cerevisiae deletion strains, locus YNL307C, strain MCK1, hits give low values 0.983 | S. cerevisiae deletion strains, locus YNL322C, strain KRE1 (second series), hits give low values 1 | S. cerevisiae deletion strains, locus YNR049C, strain mso1, hits give low values 1 | S. cerevisiae deletion strains, locus YNR052C, strain pop2, hits give low values 1.01 | S. cerevisiae deletion strains, locus YOL006C, strain TOP1, hits give low values 1.02 | S. cerevisiae deletion strains, locus YOL012C, strain htz1 1.03 | S. cerevisiae deletion strains, locus YOL147C, strain pex11, hits give low values 0.998 | S. cerevisiae deletion strains, locus YOR001W, strain rrp6, hits give low values 0.987 | S. cerevisiae deletion strains, locus YOR061W, strain CKA2, hits give low values 1.01 | S. cerevisiae deletion strains, locus YOR069W, strain VPS5, hits give low values 0.999 | S. cerevisiae deletion strains, locus YOR070C, strain gyp1, hits give low values 0.998 | S. cerevisiae deletion strains, locus YOR080W, strain dia2, hits give low values 1 | S. cerevisiae deletion strains, locus YOR083W, strain WHI5, hits give low values 0.991 | S. cerevisiae deletion strains, locus YOR106W, strain vam3, hits give low values 1.01 | S. cerevisiae deletion strains, locus YOR136W, strain idh2, hits give low values 0.994 | S. cerevisiae deletion strains, locus YOR144C, strain elg1, hits give low values 1 | S. cerevisiae deletion strains, locus YOR184W, strain ser1, hits give low values 0.996 | S. cerevisiae deletion strains, locus YOR231W, strain MKK1, hits give low values 1.02 | S. cerevisiae deletion strains, locus YOR265W, strain rbl2, hits give low values 1.01 | S. cerevisiae deletion strains, locus YOR270C, strain vph1, hits give low values 1.05 | S. cerevisiae deletion strains, locus YOR290C, strain snf2, hits give low values 0.958 | S. cerevisiae deletion strains, locus YOR316C, strain cot1, hits give low values 0.994 | S. cerevisiae deletion strains, locus YPL051W, strain arl3, hits give low values 1 | S. cerevisiae deletion strains, locus YPL078C, strain atp4, hits give low values 0.997 | S. cerevisiae deletion strains, locus YPL106C, strain sse1, hits give low values 0.957 | S. cerevisiae deletion strains, locus YPL240C, strain hsp82, hits give low values 0.993 | S. cerevisiae deletion strains, locus YPL241C, strain CIN2, hits give low values 1 | S. cerevisiae deletion strains, locus YPL256C, strain CLN2, hits give low values 1.07 | S. cerevisiae deletion strains, locus YPR119W, strain clb2, hits give low values 0.981 | S. cerevisiae deletion strains, locus YPR141C, strain kar3, hits give low values 0.982 | S. cerevisiae deletion strains, locus YPR163C, strain tif3, hits give low values 0.993 | S. cerevisiae deletion strains, locus YPR167C, strain met16, hits give low values 0.98 | S. cerevisiae deletion strains, strain wtn01, hits give low values 0.958 | S. cerevisiae strains, strain wild type, hits give low values 1.01
